MITF primary: blocks human microphthalmia-associated transcription factor; AlphaScreen MITF homodimerization, bead proximity signal; 650,000 tested, 0.91% active; inhibition, % at 2.6 µM; AID 1259374; in the data active = inhibition above about 50%
Target sequence (O75030 whole entry, looked up): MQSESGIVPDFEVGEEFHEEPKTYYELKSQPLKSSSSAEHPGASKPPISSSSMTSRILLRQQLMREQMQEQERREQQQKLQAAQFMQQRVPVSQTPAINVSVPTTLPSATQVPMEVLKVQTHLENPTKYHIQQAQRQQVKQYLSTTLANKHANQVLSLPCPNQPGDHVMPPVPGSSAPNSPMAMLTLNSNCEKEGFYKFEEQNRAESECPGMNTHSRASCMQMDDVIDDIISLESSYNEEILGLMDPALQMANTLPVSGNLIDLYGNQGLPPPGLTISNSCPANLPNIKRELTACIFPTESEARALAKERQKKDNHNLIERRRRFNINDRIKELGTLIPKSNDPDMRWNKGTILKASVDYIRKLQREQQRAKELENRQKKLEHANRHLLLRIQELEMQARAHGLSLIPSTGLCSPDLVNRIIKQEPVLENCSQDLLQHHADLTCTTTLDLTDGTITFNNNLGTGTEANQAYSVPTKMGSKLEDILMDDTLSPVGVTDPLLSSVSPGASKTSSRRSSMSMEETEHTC
FBW7 activator: human FBW7 E3 ligase activation, primary screen | Q969H0 | AlphaScreen FBW7–phospho-cyclin E peptide binding, activator screen | normalized activity (activation), % at 26.1 µM | 650,000 tested, 0.13% active | AID 1259310; in the data active = normalized activity above about 1.9%;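 also: purified mutant Fbw7 with reduced substrate affinity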
GPR151 activ: activates the human receptor GPR151 | AID 1508602 | 650,000 tested, 1% active | Q8TDV0 | PathHunter beta-arrestin GPR151 cells, luminescence | activation, % at 11.2 µM; in the data active = activation above about 4.9%
TEAD-YAP block: TEAD-YAP interaction inhibition. HEK-TIYL cells, TEAD-Gal4/YAP UAS-luciferase luminescence. inhibition, % at 9.12 µM. 640,000 tested, 1.4% active. AID 1259422; in the data active = inhibition above about 32%
A number is an active result; . = inactive. Most compounds without a hit are left out; they make up all but 3.5% or so of the library.

SMILES	MITF primary	FBW7 activator	GPR151 activ	TEAD-YAP block
COc1ccc(-c2cc3ccc(O)cc3oc2=O)cc1OC	.	.	.	.
C=CCOC(=O)C1=C(C)OC(N)=C(C#N)C1c1cc2cc(C)ccc2[nH]c1=O (stereo not given)	.	.	.	59.1
COc1cc(C=Nc2ccccc2)ccc1OC(C)=O	.	.	.	.
C/C(=N/NC(=O)c1n[nH]c2c1CCC2)c1cccc(O)c1	.	.	.	40
COc1cc(Br)c(Nc2nc(-c3sc(NC(=O)c4ccccc4)nc3C)cs2)c(Br)c1	.	.	.	42
COc1ccc(NC(=O)CC2C(=O)N(c3ccc(Cl)cc3)C(=S)N2CCN2CCOCC2)cc1 (stereo not given)	.	.	.	.
CCN1C(=O)/C(=C\c2cc(C)n(-c3ccc(OC)cc3)c2C)C(C(=O)OC)=C1C	75.8	.	.	.
CCOC(=O)c1ccccc1NC(=O)c1sc2ncnc(N3CCN(c4ccc(OC)cc4)CC3)c2c1C	.	.	.	.
CCC(=O)Oc1ccc2c(c1)O/C(=C\c1cccc(OC)c1)C2=O	.	.	.	87
COc1ccc(C2/C(=C(\O)c3ccccc3)C(=O)C(=O)N2CC(CC(=O)O)c2ccccc2)cc1 (stereo not given)	.	.	.	.
COc1ccc(CNC(=O)c2cnn3c(C)c(Cc4cccc(Cl)c4)c(C)nc23)cc1	.	.	.	.
CC(C)N1CCC(=NNC(=O)c2cc(O)c(O)c(O)c2)CC1	84.9	.	.	.
Cc1cnc(Nc2ccncc2)cc1Nc1ccccc1C(N)=O	.	.	.	.
O=C(Nc1cccc(N=Cc2cc([N+](=O)[O-])cc([N+](=O)[O-])c2O)c1)c1ccco1	.	.	.	.
COC(=O)c1ccc2c(=O)n(Cc3ccc(C(=O)NC4CCCC4)cc3)c(=S)[nH]c2c1	.	.	.	.
COC(=O)c1c(N)sc(C(=O)NCCc2ccccc2)c1C	.	.	.	72.5
COc1cc(OC)c(OC)cc1CNC1CCCc2ccccc21 (stereo not given)	.	.	.	.
C=CCN1C(=O)/C(=C\c2ccc(-c3ccc(C(=O)O)cc3C)o2)C(=O)NC1=S	.	.	.	.
COc1cccc(/C=N/NC(=O)c2cc(Br)cc(Br)c2O)c1	.	.	.	.
CCN(CC)c1ccc(/C=N/NC(=O)c2cccnc2)c(O)c1	.	.	.	70
COc1cccc(-c2cc(C(=O)Nc3cc(OC)c(OC)c(OC)c3)on2)c1	.	.	.	42.1
CC(=O)N1CCc2c(sc(NC(=O)c3ccc(Br)cc3)c2C#N)C1	.	.	.	41
O=C(Nc1cc(C(F)(F)F)ccc1Cl)c1cc([N+](=O)[O-])ccc1Cl	.	.	.	.
Cc1ccccc1N(C)S(=O)(=O)c1nnc(NC(=O)c2ccccc2F)s1	.	.	.	.
CN(C(=O)c1cc(-c2cccc(O)c2)on1)c1ccccc1	.	.	.	48
SMILES	MITF primary	FBW7 activator	GPR151 activ	TEAD-YAP block
CN(CCc1ccccn1)Cc1cccc2ccccc12	.	.	.	.
CC(C)c1nnc2n1CCN(C(=O)C1CC(=O)c3ccccc31)CC2 (stereo not given)	.	.	.	.
Cc1ccc(-c2ncn(-c3ccc(Nc4nccc(-c5ccc(S(C)(=O)=O)c(N6CCCC(O)C6)c5)n4)cc3)n2)cn1 (stereo not given)	.	.	.	38.2
COc1cc(OC)cc(C(=O)n2cnc3ccccc32)c1	.	.	.	.
NNC(=O)C(Cc1ccc(O)cc1)NC(=O)C(CO)NC(=O)OCc1ccccc1 (stereo not given)	.	2.1	.	.
COc1cc2ccccc2cc1C(=O)N/N=C/c1cccs1	.	.	.	49.8
CCn1nc(-c2ccc(OC)cc2)nc2c(=O)n(C)c(=O)nc1-2	.	.	.	96
Cc1ncn(-c2ccc(Nc3nccc(-c4cccc(S(C)(=O)=O)c4)n3)cc2)n1	.	.	.	47
Cc1ncn(-c2ccc(Nc3ncc4cccc(-c5ccncc5)c4n3)cc2)n1	.	.	.	45
CCn1cc([C@@H]2C[C@H]3CN(c4cccc(OC)c4)C(=O)[C@]34CCCN24)c(C)n1	.	.	.	.
COc1ccc(CC(=O)N2CCN(c3cccc(C)c3C)CC2)cc1	.	.	.	.
Cc1cccc(C2CC(=O)Nc3cc4c(cc32)OCCO4)c1 (stereo not given)	.	.	.	40.3
Cc1ccc(C(=O)CNC(=O)c2ccccc2)cc1	.	.	.	65.4
O=C1c2ccc3c4c(ccc(c24)C(=O)N1N=C1CCCCC1)CC3	.	.	.	.
Cc1ccc(/C(O)=C2\C(=O)C(=O)N(CC(C)O)C2c2ccc(Cl)cc2)cc1 (stereo not given)	.	.	.	.

High-throughput results (PubChem BioAssay)
